From PubChem BioAssay AID493221 (Johns Hopkins Ion Channel Center, 2011) come the findings set out here.

In all, about 2,400 compounds went through this assay and about 1,700 (71%) were called active.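 How the source made its calls: active means choline transporter activity left, mean of duplicates at 10 µM, below buffer-only control mean minus 3 SD; inactive means the rest.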 So high a share suggests a set chosen from earlier hits. These entries were drawn from the full list.

This test deals with High affinity choline transporter 1 (Homo sapiens) (UniProt Q9GZV3). The test is described as follows: CHT inhibitors, confirmation, cell-based, membrane potential dye, duplicate (AID 493221). The note with it: CHT-expressing cells, at 10 µM, LV-to-AA substituted CHT, HEK293 cells.
High affinity choline transporter 1 (Homo sapiens), sequence (Q9GZV3 whole entry, looked up): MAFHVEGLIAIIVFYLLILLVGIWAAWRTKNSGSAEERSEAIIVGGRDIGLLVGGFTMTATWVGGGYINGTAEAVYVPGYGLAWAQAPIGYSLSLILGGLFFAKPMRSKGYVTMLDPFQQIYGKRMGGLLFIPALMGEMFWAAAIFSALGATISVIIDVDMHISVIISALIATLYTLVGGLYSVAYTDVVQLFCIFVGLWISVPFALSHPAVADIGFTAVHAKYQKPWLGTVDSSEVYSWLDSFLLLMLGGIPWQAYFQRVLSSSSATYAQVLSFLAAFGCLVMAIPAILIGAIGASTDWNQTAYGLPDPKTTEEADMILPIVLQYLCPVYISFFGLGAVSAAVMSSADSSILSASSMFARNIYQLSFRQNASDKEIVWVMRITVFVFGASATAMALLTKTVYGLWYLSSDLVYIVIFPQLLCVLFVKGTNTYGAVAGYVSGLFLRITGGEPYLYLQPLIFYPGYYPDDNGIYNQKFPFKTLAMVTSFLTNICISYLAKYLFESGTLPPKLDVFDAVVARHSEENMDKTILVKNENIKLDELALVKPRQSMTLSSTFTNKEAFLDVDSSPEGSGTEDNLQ
As for `CC(=O)N1CCN(S(=O)(=O)c2cccc(C(=O)NC3CCC(C)CC3)c2)CC1` (stereo not given), the CHT activity remaining % of control (stronger effect = lower value) is 70.5% (active). Turning to `Cc1ccc(SC(CC(=O)c2ccc(C(C)(C)C)cc2)C(=O)O)cc1` (stereo not given), the CHT activity remaining % of control (stronger effect = lower value) was 42% (active). For `CC(Oc1ccc2ccccc2c1)C(=O)NNC(=S)NC(=O)c1ccco1` (stereo not given) the value was 67% (active); for `COc1ccc(N2C(=O)CNC2=S)cc1`, “inactive”. For `Cc1cccnc1NC(=O)c1cccc(S(=O)(=O)N2CCN(c3ccc(F)cc3)CC2)c1` the value was 56.9% (active). For `COc1nc(OC)nc(N(C)CCO)n1` the value was “inactive”; for `O=C(c1cccs1)C1C(c2ccc(Br)cc2)NC(=S)NC1(O)C(F)(F)F` (stereo not given), 54.2% (active); for `O=C(Nc1ccc(F)c(Cl)c1)C1CCN(S(=O)(=O)c2cccnc2)CC1`, 38.1% (active). For `COc1ccc(/C=C2/SC(=O)N(CCCCCC(=O)Nc3ccccc3C(=O)O)C2=S)cc1`, the CHT activity remaining % of control (stronger effect = lower value) was 29.7% (active). For `CCC(Oc1ccccc1C)C(=O)Nc1ccc(S(=O)(=O)Nc2cc(C)on2)cc1` (stereo not given) the value was 46.2% (active). For `Cc1ccc2nc(Nc3ccccc3)cc(C)c2c1` the value was 49.7% (active). Under `Cc1[nH]c2ccccc2c1C(=O)CN1CCCC(C)C1` (stereo not given) stands 60.9% (active); under `COCCNc1nc(-n2nc(C)cc2C)nc2sc3c(c12)CCCC3`, 71.2% (active); under `CCOCCCN(C)C1CCN(C(=O)c2oc3ccccc3c2NC(=O)COc2cccc(C)c2)CC1`, 44.8% (active). Consider `CCOC(=O)C1(CCOC)CCN(Cc2ccc(C(=O)OC)cc2)CC1`, for which the CHT activity remaining % of control (stronger effect = lower value) is 71% (active). Under `Cc1nn(CC(=O)NCC2CCCO2)c(=O)c2cc3ccccc3n12` (stereo not given) stands “inactive”. Under `O=C(/C=C/c1cn(-c2ccccc2)nc1-c1ccc2c(c1)OCCO2)NCCCN1CCOCC1` stands 26.1% (active). In the case of `O=C(OCC(=O)c1c[nH]c2ccccc12)c1cccc(O)c1`, the CHT activity remaining % of control (stronger effect = lower value) was 56% (active).

Turning to `CC1CN(S(=O)(=O)c2ccc(C(=O)NN3CCN(C)CC3)cc2)CC(C)O1` (stereo not given), the CHT activity remaining % of control (stronger effect = lower value) entry is “inactive”.

As to `O=C(Nc1nonc1-c1ccc(Cl)cc1)c1ccco1`, the CHT activity remaining % of control (stronger effect = lower value) is 68.2% (active). For `COc1ccc(C(=O)NC(C)c2nccs2)cc1OC1CCN(C(C)C)CC1` (stereo not given), the CHT activity remaining % of control (stronger effect = lower value) is 22.1% (active). Under `CN(C)c1ccc(Nc2c3c4c(cccc4n(C)c2=O)C(=O)c2ccccc2-3)cc1` stands 42.1% (active). For `CCOC(=O)N1CCN(C(=O)C2CCN(c3ncnc4c3sc3cccc(F)c34)CC2)CC1` the value was 68.8% (active). Under `O=S(=O)(Nc1ccc(Cl)cn1)c1cnc(Cl)c(Br)c1` stands “inactive”; under `C/C(=N\N=C(N)N)c1ccc(Cl)cc1`, 12.2% (active).
